Screening data as filed in PubChem.
VACV Venus inh: inhibitors of vaccinia virus (Venus reporter); Vaccinia virus Venus reporter expression, fluorescence; Potency, µM (titrated, usually from 36.5 µM), inactives show at the highest dose activity change, negative = inhibition, actives largely listed as inhibitors; actives 0.46% (n = 330,000); AID 720580; calls by dose curve; tested in A549 cells; note: nearly all actives have a fitted effect of over 30% in size
Vaccinia mCherry: vaccinia inhibition (mCherry reporter) | Vaccinia virus mCherry reporter infection, fluorescence | AID 720579 | Potency, µM (doses to about 36.5 µM), for the others: at the highest dose activity change, negative = inhibition, hits mostly inhibitors | actives 0.63% (n = 310,000); calls by dose curve; tested in A549 cells; note: nearly all actives have a fitted effect of over 35% in size
Pf growth 48h: P. falciparum growth inhibition at 48 hours (one generation); actives 5.9% (n = 310,000); P. falciparum luciferase growth in erythrocytes, 48 h; Potency, µM (series often up to 28.7 µM), without a hit: at the top dose activity change, negative = inhibition, usual class: inhibitors; AID 504832
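Firefly luciferase activity from engineered P. falciparum reports growth; inhibitors lower the luminescent signal. Cultures contained 2% hematocrit erythrocytes at 0.1% final parasitemia.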
AMA1 RON2 block: AMA1-RON2 (P. falciparum) interaction inhibition; AlphaScreen AMA1-biotinylated RON2 peptide binding; Potency, µM (doses to about 58.2 µM), for inactives: at the top dose activity change, negative = inhibition, actives largely listed as inhibitors; actives 0.2% (n = 360,000); AID 720542;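 note: 0% = vehicle wells and -100% = peptide control; nearly all actives have a fitted effect of over 45% in size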
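AMA1 (3D7) with his tag at 25 nM final met compounds first, then biotinylated RON2 peptide at 25 nM; detection used donor plus acceptor beads, 10 µg/mL apiece, read by AlphaScreen after 30 min at room temperature.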
Pf growth 96h: P. falciparum growth inhibition at 96 hour, primary screen for plastid delayed-death inhibitors; P. falciparum luciferase reporter growth, 96 h; Potency, µM (series often up to 28.7 µM), inactives show at the top dose activity change, negative = inhibition, actives largely listed as inhibitors; actives 6.9% (n = 320,000); AID 504834
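Compounds incubated with erythrocytes infected by luciferase-expressing P. falciparum (2% hematocrit, 0.05% parasitemia final) for 96 hours, 37 C in 5% CO2. Growth inhibition scored as decreased luciferase luminescence.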
The depositor's hits bear a star; i = inactive; ? = inconclusive; nt = no result given; [ ] = dose if it differs, or a comment. A selection: hits, their analogues and other compounds. The true share with any hit is near 8.7%. Unless noted, calls come from the whole dose curve; as a rule, active = well fitted curve in the direction sought with a large enough effect; inconclusive = small, poorly fitted or top-dose-only effect, or another doubt; inactive = no such curve, though single readings can be large; an effect the other way counts as inactive or inconclusive. Unless noted, % is set by controls: 0 for no effect and ±100 for the full control effect; potency is the fitted concentration of half-maximal effect.

SMILES | VACV Venus inh | Vaccinia mCherry | Pf growth 48h | AMA1 RON2 block | Pf growth 96h
Cn1cnc([N+](=O)[O-])c1S(=O)(=O)c1ccc(Cl)cc1 | -0.4% | i | 1.8% | 11.8% | -1.6%
Cc1ccc(Cn2c(=O)c3c(nc4n3CCN4c3cc(C)cc(C)c3)n(C)c2=O)cc1 | -3.0% | -8.7% | nt | nt | nt
COc1ccc(NC(=O)CSc2ncc3c(n2)-c2cc(Cl)ccc2N(Cc2ccccc2F)S3(=O)=O)cc1 | -3.1% | -24.5% | nt | nt | nt
CC(C)(C)OC(=O)N[C@@H](CCCCNC(=O)OCc1ccccc1)c1nnc([C@H](CCCCNC(=O)OCc2ccccc2)NC(=O)OC(C)(C)C)o1 | -29.8% | i | ? | 44.9% | 2.62µM*
COc1ccccc1C(C)Nc1nc(-c2cccnc2)nc2ccccc12 (stereo not drawn) | -21.2% | -4.7% | 13.1µM* | -11.3% | ?
COC(=O)C1CN(C(=O)COc2ccccc2C)c2ccccc2O1 (stereo not drawn) | -8.7% | -15.8% | -8.7% | 0.1% | -27.1%
O=C(c1ccco1)N1CCN(S(=O)(=O)c2ccc3c(c2)CCN3C(=O)C2CCC2)CC1 | -23.1% | -24.8% | 13.1µM* | 1.0% | -6.2%
COc1ccc(CN2CCCC(CO)(Cc3ccc(F)cc3)C2)c(OC)c1OC (stereo not drawn) | nt | nt | -16.7% | 0.0% | 11.7µM*
COc1cc(O)c(C(CC(=O)N2CCN(c3ccccc3)CC2)c2cc(OC)c(OC)c(OC)c2)c(OC)c1 (stereo not drawn) | -19.8% | -4.9% | 11.7µM* | 25.9% | 10.4µM*
CCOc1ccc(NC(=O)c2cc3c(s2)-c2ccccc2OC3)cc1 | -12.5% | -12.0% | nt | nt | nt
COc1cccc(CCC(=O)Nc2cccc(S(=O)(=O)N3CCCC3)c2)c1OC | nt | nt | 9.28µM* | 10.3% | 8.28µM*
CCCCNC(=O)CS(=O)Cc1nc(-c2cccs2)oc1C (stereo not drawn) | -4.1% | 17.6% | nt | 24.2% | 8.28µM*
Fc1ccccc1-c1nc2ccccc2[nH]1 | nt | nt | 5.4% | -0.6% | 13.1µM*
Cc1ccccc1C1c2[nH]c3ccccc3c2C[C@H]2C(=O)N(c3ccccc3C(=O)NCCCN3CCOCC3)C(=O)N12 (stereo partly drawn) | -8.4% | 0.4% | ? | -9.8% | 11.7µM*
O=C(CC(C(=O)O)n1ccnc1)c1ccc(Cl)cc1 (stereo not drawn) | -8.1% | -17.2% | nt | nt | nt
CC(C)COc1ccc(C(=O)Nc2cc(S(=O)(=O)N3CCOCC3)ccc2N2CCCC2)cc1 | nt | nt | 8.28µM* | -3.1% | ?
Cc1ccc(C(=O)N/N=C/C=C/c2ccccc2)cc1 | -6.5% | i | -29.8% | 66.5% | 1.65µM*
Cc1ccc(C)c(N(C(=O)Cn2nnc(-c3cccs3)n2)C(C(=O)NC2CCCC2)c2ccncc2)c1 (stereo not drawn) | nt | nt | 4.65µM* | -7.1% | ?
CC1NC(=O)NC1CCCCCC(=O)NCCc1ccccc1 (stereo not drawn) | 1.5% | -20.7% | -29.4% | 1.5µM* | nt
COc1ccc(CC(=O)Nc2ccc(C)c(S(=O)(=O)N3CCCCCC3)c2)cc1 | nt | nt | ? | -0.6% | 7.5%
O=C(C[n+]1ccncc1)c1ccc(Br)cc1 | -2.3% | -18.7% | nt | nt | nt
Cc1nn(C(=O)c2ccccc2)c(C)c1Sc1ccc(Cl)cc1 | -17.2% | -8.3% | nt | nt | nt
CC(=O)Nc1ccc(-c2csc(NC(=O)c3ccc(C)o3)n2)cc1 | -6.5% | nt | nt | 6.1% | 9.28µM*
N#Cc1ccc(C(=O)Nc2cc(S(=O)(=O)Nc3ccc(Cl)cc3)ccc2N2CCCCC2)cc1 | -24.6% | -2.1% | 13.1µM* | 11.4% | 10.4µM*
CCOC(=O)CC(=O)c1sc2c(c1N)c(=O)[nH]c(=O)n2-c1ccc(OC)cc1 | nt | nt | ? | -3.5% | 5.22µM*
SMILES | VACV Venus inh | Vaccinia mCherry | Pf growth 48h | AMA1 RON2 block | Pf growth 96h
Cc1ccc(C(=O)N2CCCC(C(=O)c3ccc(Cl)cc3C)C2)cn1 (stereo not drawn) | -1.2% | i | 5.7% | -1.1% | ?
COc1ccc(Br)cc1CNC(=O)c1ccc(-n2c(C)cc3c2CCC(C)C3)cc1 (stereo not drawn) | -15.6% | -6.4% | nt | nt | nt
Cc1ccc(NC(=O)CSc2nnc(-c3cc4occc4n3C)n2-c2ccccc2C)c(C)c1 | -30.9% | ? | nt | nt | nt
CCN1C(=O)N[C@@H](CCc2ccccc2)[C@H](C(C)=O)[C@H]1C | -5.9% | 4.5% | nt | -6.4% | nt
COc1ccc2oc(=O)cc(CN3CCN(c4ccccc4F)CC3)c2c1 | ? | -24.2% | nt | nt | nt
C/C(=C\C(=O)OCCCCCCCCC(=O)O)C[C@@H]1OC[C@H](C[C@@H]2O[C@H]2[C@@H](C)[C@H](C)O)[C@@H](O)[C@H]1O | -8.5% | i | 0.19µM* | -0.5% | 0.0301µM*
CCOc1ccc(C2OC(=O)Cc3cc(OC)c(OC)cc32)cc1 (stereo not drawn) | -12.1% | -25.5% | ? | 8.4% | 1.17µM*
OCCNc1nc(Nc2ccccc2)nc(Nc2ccccc2)n1 | ? | nt | -4.5% | -1.5% | 25.6%
CCc1ccccc1NNC(=O)c1sccc1Cl | -15.8% | -16.7% | nt | nt | nt
CCCCCCCCCCCCCCCC[n+]1cccc2ccccc21 | 10µM* | 10µM* | 0.828µM* | -1.8% | ?
O=C(NCCSCc1ccc(Cl)cc1)c1cccs1 | 21.2% | 3.1% | 3.29µM* | 13.4% | 10.4µM*
COc1ccccc1N1CCN(S(=O)(=O)c2ccc(-c3cc(C(F)(F)F)on3)s2)CC1 | -9.8% | i | nt | nt | nt
CCc1ccccc1Nc1nc2ccccc2c2nncn12 | 3.3% | -7.6% | nt | nt | nt
Cc1cccc(NC(=O)CCn2nc(-c3ccccc3)c3ccccc3c2=O)c1 | -6.0% | -10.7% | nt | nt | nt
CCOC(=O)c1cnc2c(OC)cccc2c1Nc1cccc(O)c1 | -17.8% | -14.1% | nt | nt | nt
CCOc1ccc(S(=O)(=O)NCCc2c(C)[nH]c3c(Cl)cccc23)cc1C | -13.6% | -13.5% | nt | nt | nt
CNC(=O)c1cc(NC(=O)CCn2nc(-c3ccccc3)c3ccccc3c2=O)ccc1OC | -15.4% | i | 2.08µM* | -7.2% | 0.828µM*
CC(=O)c1ccc(NC(=O)CSc2nccn2Cc2ccco2)cc1 | -13.0% | 0.0% | nt | nt | nt
Cc1cccc(Nc2nc(N)c([N+](=O)[O-])c(N3CC(C)CC(C)C3)n2)c1 (stereo not drawn) | ? | 20µM* | 13.1µM* | -20.4% | ?
CCCS(=O)(=O)N1CCN(Cc2ccc3c(c2)c2ccccc2n3CC)CC1 | ? | ? | 9.28µM* | 0.4%[11.6 µM] | 34.8%
Nc1c(C(=O)Nc2ccc(C(=O)O)cc2)sc2nc3c(cc12)CCCC3 | 2.7% | -14.2% | nt | nt | nt
CC(=O)c1ccc(N2CCN(C(=S)NCc3ccco3)CC2)cc1 | nt | nt | -3.5% | -9.3% | 13.1µM*
Cc1ccc(-n2nc3c(N4CCC(C(=O)N(C)Cc5ccccc5)CC4)nnc(C)c3c2C)cc1 | -15.4% | -17.8% | nt | nt | nt
O=C(Nc1cc(S(=O)(=O)N2CCOCC2)ccc1N1CCOCC1)c1cccc(S(=O)(=O)N2CCCCC2)c1 | nt | nt | ? | 0.0% | ?
CCOC(=O)C1CCCN(S(=O)(=O)c2cc(OCC(=O)NC3CCCCC3)c(C)cc2Cl)C1 (stereo not drawn) | nt | nt | nt | -2.7% | 0.465µM*
